The whole screen tested about 5,500 compounds, of which about 2,000 (36%) were called active. Inconclusive results (about 18%) are left out. Rule as the data show it: active = normalized growth mostly below about 0.91 (no sharp cut-off); inconclusive = no clear call, values can overlap the other calls; inactive = mostly above about 0.92. Some of the results follow.
Assay: chemical genetic growth profiling, strain panel (AID 1159580);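 also: tested at 20 µM; growth read once vehicle control cultures reached saturation at 30 °C; 1 = growth at the plate median or of vehicle wells; lower values mean less growth of the strain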
Conditions: S. cerevisiae deletion strains, growth OD

Measured: normalized growth

CC(=O)O[C@@H]1CC2C(C)(C)C=CC(=O)[C@]2(C)C2CC[C@@]3(C)[C@H](c4ccoc4)OC(=O)C4OC43[C@@]21C (some centres not stated)
inactive: locus YAL021C, strain ccr4, hits give low values 0.985 | locus YAL026C, strain drs2, hits give low values 1 | locus YAL030W, strain snc1, hits give low values 0.999 | locus YBL061C, strain skt5, hits give low values 1 | locus YBR009C, strain hhf1, hits give low values 1 | locus YBR021W, strain FUR4, hits give low values 1.04 | locus YBR023C, strain chs3, hits give low values 0.988 | locus YBR171W, strain sec66, hits give low values 1.01 | locus YBR229C, strain ROT2, hits give low values 1.01 | locus YBR231C, strain swc5, hits give low values 1.01 | locus YBR279W, strain paf1, hits give low values 1 | locus YCL011C, strain gbp2, hits give low values 0.998 | locus YCL016C, strain dcc1, hits give low values 1 | locus YCL029C, strain bik1, hits give low values 1 | locus YCL061C, strain MRC1, hits give low values 0.998 | locus YCL069W, strain vba3, hits give low values 0.992 | locus YCR088W, strain abp1, hits give low values 0.994 | locus YDL005C, strain med2, hits give low values 0.987 | locus YDL035C, strain GPR1, hits give low values 1.03 | locus YDL040C, strain nat1, hits give low values 0.986 | locus YDL074C, strain BRE1, hits give low values 1.03 | locus YDL101C, strain DUN1, hits give low values 1.01 | locus YDL134C, strain PPH21, hits give low values 1.02 | locus YDL185W, strain tfp1, hits give low values 0.984 | locus YDL192W, strain arf1, hits give low values 1 | locus YDR001C, strain nth1, hits give low values 0.995 | locus YDR069C, strain doa4, hits give low values 0.985 | locus YDR101C, strain arx1, hits give low values 1 | locus YDR137W, strain rgp1, hits give low values 0.974 | locus YDR159W, strain sac3, hits give low values 0.988 | locus YDR162C, strain NBP2, hits give low values 1.04 | locus YDR195W, strain ref2 1 | locus YDR297W, strain sur2, hits give low values 0.994 | locus YDR318W, strain mcm21, hits give low values 1.01 | locus YDR334W, strain swr1, hits give low values 1.01 | locus YDR335W, strain msn5, hits give low values 0.997 | locus YDR388W, hits give low values 1 | locus YDR392W, strain spt3, hits give low values 0.963 | locus YDR502C, strain sam2, hits give low values 0.991 | locus YEL003W, strain gim4, hits give low values 0.984 | locus YEL037C, strain rad23, hits give low values 0.998 | locus YEL061C, strain CIN8 (second series), hits give low values 0.995 | locus YER015W, strain faa2, hits give low values 1 | locus YER016W, strain bim1, hits give low values 0.993 | locus YER110C, hits give low values 1 | locus YER111C, strain swi4, hits give low values 1 | locus YER155C, strain BEM2 (second series), hits give low values 0.996 | locus YER155C, strain BEM2, hits give low values 1.01 | locus YER167W, strain BCK2, hits give low values 1.03 | locus YFR010W, strain ubp6, hits give low values 1.04 | locus YGL078C, strain dbp3, hits give low values 0.986 | locus YGL086W, strain mad1, hits give low values 1 | locus YGL167C, strain pmr1, hits give low values 0.991 | locus YGL173C, strain kem1, hits give low values 0.996 | locus YGL227W, strain vid30, hits give low values 0.992 | locus YGL240W, strain doc1, hits give low values 0.983 | locus YGL248W, strain PDE1, hits give low values 1.02 | locus YGL253W, strain hxk2, hits give low values 0.977 | locus YGR135W, strain pre9, hits give low values 0.987 | locus YGR229C, strain SMI1, hits give low values 1.04 | locus YGR252W, strain gcn5, hits give low values 0.994 | locus YHR013C, strain ard1, hits give low values 1.01 | locus YHR027C, strain rpn1, hits give low values 1 | locus YHR030C, strain SLT2, hits give low values 1.01 | locus YHR079C, strain IRE1 (second series), hits give low values 1 | locus YHR094C, strain hxt1, hits give low values 0.995 | locus YHR129C, strain ARP1, hits give low values 1.02 | locus YHR142W, strain chs7, hits give low values 0.987 | locus YHR200W, strain rpn10, hits give low values 0.998 | locus YIL066C, strain RNR3, hits give low values 1.02 | locus YIL073C, strain SPO22, hits give low values 1.03 | locus YIL125W, strain kgd1, hits give low values 1.01 | locus YIR030C, strain dcg1, hits give low values 0.996 | locus YJL092W, strain hpr5, hits give low values 1 | locus YJL095W, strain BCK1 (second series), hits give low values 1 | locus YJL095W, strain BCK1, hits give low values 1.01 | locus YJL115W, strain asf1, hits give low values 1 | locus YJL129C, strain trk1, hits give low values 0.994 | locus YJL134W, strain LCB3, hits give low values 1.01 | locus YJL154C, strain vps35, hits give low values 0.999 | locus YJL164C, strain tpk1, hits give low values 0.996 | locus YJL166W, strain qcr8, hits give low values 0.992 | locus YJL168C, strain set2, hits give low values 1 | locus YJL187C, strain SWE1 (second series), hits give low values 1.01 | locus YJL187C, strain SWE1, hits give low values 1 | locus YJR043C, strain POL32, hits give low values 1.03 | locus YJR075W, strain HOC1, hits give low values 1.02 | locus YKL068W, hits give low values 1 | locus YKL085W, strain MDH1 (second series), hits give low values 1 | locus YKL085W, strain MDH1, hits give low values 1 | locus YKL160W, strain elf1, hits give low values 0.997 | locus YKL190W, strain CNB1, hits give low values 1.02 | locus YKR001C, strain vps1, hits give low values 1 | locus YKR026C, strain gcn3, hits give low values 0.996 | locus YKR091W, strain srl3, hits give low values 1 | locus YLL001W, strain dnm1, hits give low values 1.01 | locus YLL026W, hits give low values 1 | locus YLL041C, strain sdh2, hits give low values 1 | locus YLR027C, strain aat2, hits give low values 0.997 | locus YLR039C, strain RIC1, hits give low values 1.05 | locus YLR058C, strain SHM2, hits give low values 1.03 | locus YLR102C, strain apc9, hits give low values 0.998 | locus YLR221C, strain rsa3, hits give low values 0.991 | locus YLR258W, strain gsy2, hits give low values 0.984 | locus YLR262C, strain YPT6 (second series), hits give low values 1 | locus YLR262C, strain YPT6, hits give low values 1.09 | locus YLR268W, strain sec22, hits give low values 1 | locus YLR320W, strain mms22, hits give low values 0.999 | locus YLR330W, strain CHS5, hits give low values 1.01 | locus YLR342W, strain FKS1 (second series), hits give low values 0.989 | locus YLR342W, strain FKS1, hits give low values 1 | locus YLR357W, strain rsc2, hits give low values 1.02 | locus YLR370C, strain arc18, hits give low values 0.999 | locus YLR371W, strain rom2, hits give low values 1.01 | locus YLR384C, strain iki3, hits give low values 1.01 | locus YLR418C, strain cdc73, hits give low values 0.973 | locus YML016C, strain PPZ1, hits give low values 1.02 | locus YML032C, strain rad52, hits give low values 1 | locus YML120C, strain ndi1, hits give low values 1 | locus YML124C, strain tub3, hits give low values 1 | locus YMR058W, strain fet3, hits give low values 1 | locus YMR078C, strain ctf18, hits give low values 0.985 | locus YMR125W, strain sto1, hits give low values 0.999 | locus YMR129W, hits give low values 0.99 | locus YMR205C, strain PFK2, hits give low values 0.996 | locus YMR223W, strain ubp8, hits give low values 0.997 | locus YMR231W, strain pep5, hits give low values 0.973 | locus YMR307W, strain GAS1, hits give low values 1.02 | locus YNL067W, strain RPL9B, hits give low values 1.02 | locus YNL071W, strain lat1, hits give low values 0.994 | locus YNL128W, strain TEP1, hits give low values 1.02 | locus YNL209W, strain ssb2, hits give low values 1.01 | locus YNL233W, strain BNI4, hits give low values 1.02 | locus YNL248C, strain rpa49, hits give low values 1.01 | locus YNL250W, strain rad50, hits give low values 0.989 | locus YNL271C, strain bni1, hits give low values 1 | locus YNL298W, strain CLA4, hits give low values 0.998 | locus YNL307C, strain MCK1, hits give low values 0.993 | locus YNL322C, strain KRE1 (second series), hits give low values 1 | locus YNR049C, strain mso1, hits give low values 1 | locus YNR052C, strain pop2, hits give low values 1 | locus YOL012C, strain htz1 0.75 | locus YOL147C, strain pex11, hits give low values 0.995 | locus YOR001W, strain rrp6, hits give low values 0.995 | locus YOR061W, strain CKA2, hits give low values 1.02 | locus YOR069W, strain VPS5, hits give low values 1.01 | locus YOR070C, strain gyp1, hits give low values 0.998 | locus YOR080W, strain dia2, hits give low values 0.993 | locus YOR083W, strain WHI5, hits give low values 1 | locus YOR106W, strain vam3, hits give low values 1.01 | locus YOR136W, strain idh2, hits give low values 1 | locus YOR144C, strain elg1, hits give low values 1.01 | locus YOR184W, strain ser1, hits give low values 1.01 | locus YOR265W, strain rbl2, hits give low values 0.997 | locus YOR270C, strain vph1, hits give low values 0.956 | locus YOR290C, strain snf2, hits give low values 0.968 | locus YOR316C, strain cot1, hits give low values 0.993 | locus YPL051W, strain arl3, hits give low values 1.03 | locus YPL055C, strain LGE1, hits give low values 1.03 | locus YPL078C, strain atp4, hits give low values 0.983 | locus YPL106C, strain sse1, hits give low values 1.02 | locus YPL240C, strain hsp82, hits give low values 0.998 | locus YPR119W, strain clb2, hits give low values 0.998 | locus YPR141C, strain kar3, hits give low values 0.998 | locus YPR163C, strain tif3, hits give low values 1.01 | locus YPR167C, strain met16, hits give low values 0.997 | strain wtn01, hits give low values 1.01
